# According to the supplement of paper PMC8285479:
# Counter-ions that a name gives are not always drawn. ± gives the standard deviation of the averaged measurements. In all, about 1,900 compounds were measured (“normalised cell viability (NPI; 0 = phenylarsine oxide control, 1 = DMSO control)”: median about 1, lowest 2% from about 0.039 on). For the sample, the lowest values were picked, then their nearest neighbours and some compounds at random.
# System: NCI-H1944
# Assay: normalised cell viability (NPI; 0 = phenylarsine oxide control, 1 = DMSO control) (fraction of DMSO control); NCI-H1944 is a non-small cell lung cancer line; higher = more viable cells (less compound toxicity)
# Conditions: 6 days
# [1] = glucocorticoid arm: hydrocortisone 2.75 uM co-treatment, compound 1 µM
# [2] = glucocorticoid arm: hydrocortisone 2.75 uM co-treatment, compound 5 µM
# [3] = glucocorticoid arm: hydrocortisone 2.75 uM pre-treated 2 days and continued, compound 1 µM
# [4] = glucocorticoid arm: hydrocortisone 2.75 uM pre-treated 2 days and continued, compound 5 µM
# [5] = glucocorticoid arm: vehicle, compound 1 µM
# [6] = glucocorticoid arm: vehicle, compound 5 µM
# 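Also: CTB read-out in 384-well plates, triplicate wells, NPI normalised per plate against 1 µM phenylarsine oxide (0) and 0.1% DMSO (1) controls.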
Structure (SMILES),normalised cell viability [1],normalised cell viability [2],normalised cell viability [3],normalised cell viability [4],normalised cell viability [5],normalised cell viability [6]
"NCCC1CCCC(CCN)N1 (stereo not given) [MDL 26,630 trihydrochloride]",0.9937 ± 0.0075,0.981 ± 0.021,0.9927 ± 0.0075,1.04 ± 0.11,0.9923 ± 0.0042,1 ± 0.011
NC1(C(=O)O)CCCCC1 [1-Amino-1-cyclohexanecarboxylic acid hydrochloride],0.998 ± 0.011,0.9907 ± 0.0081,0.9927 ± 0.0049,0.991 ± 0.013,0.9913 ± 0.009,0.999 ± 0.011
N#C/C(=C/c1ccc(O)c(O)c1)C(=O)N1CCc2ccccc21 [Tyrphostin AG 528],0.993 ± 0.0089,0.987 ± 0.032,1.02 ± 0.031,0.9767 ± 0.0095,1.003 ± 0.0058,1.02 ± 0.01
NCCCCCC(=O)O [6-Aminohexanoic acid],0.9763 ± 0.0095,0.972 ± 0.022,1 ± 0.011,0.971 ± 0.041,0.99 ± 0.019,0.9787 ± 0.0067
NCCCCC(=O)O [5-Aminovaleric acid hydrochloride],0.9807 ± 0.0096,0.99533 ± 0.00058,0.9797 ± 0.0035,0.9945 ± 0.00071,0.992 ± 0.0066,0.9927 ± 0.0032
NCC(=O)CCC(=O)O [Aminolevulinic acid hydrochloride; Aminolevulinic acid],1.04 ± 0.021,0.0671 ± 0.0064,1.023 ± 0.0058,0.486 ± 0.037,1.001 ± 0.0081,0.00332 ± 0.0013
[Cl-].[Li+] [Lithium Chloride],1.007 ± 0.0058,0.998 ± 0.013,1.01 ± 0.013,1.01 ± 0.018,1.01,1.002 ± 0.0072
C[C@]12CC[C@@H]3c4ccc(O)cc4CC[C@H]3[C@@H]1C[C@@H](O)[C@@H]2O [Estriol],1.02 ± 0.011,1.01 ± 0.014,1.01 ± 0.01,1.02 ± 0.021,1.007 ± 0.0058,1.01 ± 0.011
C[C@]12CC[C@@H]3c4ccc(O)cc4CC[C@H]3[C@@H]1CC[C@@H]2O [beta-Estradiol],0.9927 ± 0.005,0.954 ± 0.022,0.9937 ± 0.0055,0.962 ± 0.028,0.9753 ± 0.0031,0.9807 ± 0.0032
CNC(=O)[C@H]1O[C@@H](n2cnc3c(NCc4ccc(N)cc4)ncnc32)[C@H](O)[C@@H]1O,1.01 ± 0.012,0.9953 ± 0.0081,0.997 ± 0.003,1,0.9873 ± 0.0091,1.001 ± 0.0085
C[C@@H](Oc1ccc(Oc2cnc3ccc(Cl)cc3n2)cc1)C(=O)O,1.004 ± 0.0098,0.88 ± 0.023,0.858 ± 0.29,1.05 ± 0.015,1.027 ± 0.0058,0.522 ± 0.054
CNCC[C@@H](Oc1ccc(C(F)(F)F)cc1)c1ccccc1 [R-(-)-Fluoxetine hydrochloride],0.999 ± 0.011,0.92 ± 0.014,1.013 ± 0.0058,1.02 ± 0.029,0.995 ± 0.0036,0.9947 ± 0.005
N#Cc1ccc2[nH]c(O)c(-c3ccc(CN4CCOCC4)cn3)c2c1,1.11 ± 0.021,1.24 ± 0.021,1.053 ± 0.0058,1.11 ± 0.023,1.02 ± 0.011,1.05 ± 0.015
CN1CC2c3ccccc3Oc3ccc(Cl)cc3C2C1 (stereo not given) [Asenapine],1.002 ± 0.0072,1.02 ± 0.024,1.01 ± 0.011,1.01 ± 0.028,0.995 ± 0.0087,1 ± 0.0092
CN(C)CCC(c1ccc(Br)cc1)c1ccccn1 (racemic) [(±)-Brompheniramine maleate],1.001 ± 0.0081,1.03 ± 0.017,1.013 ± 0.0058,1.04 ± 0.014,1.013 ± 0.0058,1.02 ± 0.01
CC(C)C[C@H](NP(=O)(O)O[C@H]1O[C@H](C)[C@@H](O)[C@H](O)[C@@H]1O)C(=O)N[C@@H](Cc1c[nH]c2ccccc12)C(=O)O [Phosphoramidon disodium],0.9937 ± 0.0061,1.01 ± 0.02,1.01 ± 0.016,0.999 ± 0.011,0.991 ± 0.0044,0.9847 ± 0.0081
S=C(S)OC1CC2CC1C1CCCC21 [D-609 potassium],1.02 ± 0.01,1.03 ± 0.017,1.04 ± 0.02,1.04 ± 0.01,1.03 ± 0.011,1.03
Cn1c(=O)c2nc[nH]c2n(C)c1=O [Theophylline],1.001 ± 0.0085,1.01 ± 0.01,1.02 ± 0.021,0.9943 ± 0.0049,0.99 ± 0.0087,0.9907 ± 0.0038
O=C1OC(=O)[C@H]2[C@@H]1[C@@H]1CC[C@H]2O1 [Norcantharidin],1.007 ± 0.0058,1.03 ± 0.02,1.02 ± 0.011,0.924 ± 0.23,0.9903 ± 0.0011,1 ± 0.022
O=C(OCCN1CCOCC1)C1(c2ccccc2)CCCCC1,1.01 ± 0.011,1.03 ± 0.088,1.02 ± 0.015,0.891 ± 0.21,1.017 ± 0.0058,1.03 ± 0.011
O=C(Cc1ccc(-c2ccc(OCCN3CCOCC3)cc2)cn1)NCc1ccccc1,0.235 ± 0.021,0.258 ± 0.015,0.464 ± 0.041,0.518 ± 0.077,0.0379 ± 0.0028,0.0359 ± 0.0039
Cc1ccc(-n2nc(C(C)(C)C)cc2NC(=O)Nc2ccc(OCCN3CCOCC3)c3ccccc23)cc1 [BIRB 796 (Doramapimod)],0.806 ± 0.012,0.826 ± 0.03,0.775 ± 0.019,0.816 ± 0.034,0.995 ± 0.005,1.017 ± 0.0058
CCS(=O)(=O)Nc1ccc2[nH]c(O)c(C(=Nc3ccc(CN4CCCCC4)cc3)c3ccccc3)c2c1 [Hesperadin],0.435 ± 0.035,0.396 ± 0.068,0.419 ± 0.087,0.51 ± 0.08,0.371 ± 0.08,0.218 ± 0.035
CC(C)C[C@H](NC(=O)[C@H](CCc1ccccc1)NC(=O)CN1CCOCC1)C(=O)N[C@@H](Cc1ccccc1)C(=O)N[C@@H](CC(C)C)C(=O)[C@@]1(C)CO1 [Carfilzomib],0.0119 ± 0.0019,0.198 ± 0.017,0.652 ± 0.035,0.986 ± 0.013,0.00203 ± 0.0017,0.0026 ± 0.00057
CC(C)C[C@H](NC(=O)[C@H](CCc1ccccc1)NC(=O)CN1CCOCC1)C(=O)N[C@@H](Cc1ccccc1)C(=O)N[C@@H](CC(C)C)C(=O)[C@@]1(C)CO1 [Carfilzomib (PR-171)],0.0181 ± 0.0047,0.000755 ± 0.00097,0.777 ± 0.051,0.12 ± 0.025,0.0054 ± 0.0013,-0.000926 ± 0.0006
